# Data: the supplement of paper PMC10037445
# Values joined by “and” are separate entries in the source; they are usually repeats but may differ in a detail not shown here. Equal values may be shown once. In all, about 2,900 compounds were measured (“NF-kB SEAP reporter activity, fold change vs agonist alone”: median about 0.99, highest 2% from about 2.6 on). The full list was thinned out, with the highest values kept by preference.
# How the values were obtained:
# RAW-Dual [1] = assay: NF-kB SEAP reporter activity, fold change vs agonist alone; cytotoxicity flag (confluency mask): not cytotoxic; higher = enhanced NF-kB activity
# Procedure, shortened: (§1)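 RAW-Dual macrophages were seeded in DMEM at 50,000 cells/well in 384-well plates, given 50 nL of library stock by pin tool, and given a PRR agonist 1 h later. Plates were held at 37 °C, 5% CO2 for 20 hours, after which supernatant was read for IRF by QuantiLuc luminescence and for NF-κB by QuantiBlue absorbance at 620 nm. Reporter activity is expressed as fold change over wells that received agonist alone. A well was called cytotoxic when IncuCyte confluency fell below 70% of agonist controls in both mask sets.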
# RAW-Dual [2] = assay: NF-kB SEAP reporter activity, fold change vs agonist alone; higher = enhanced NF-kB activity
# Procedure, shortened: as §1
# RAW-Dual [3] = assay: NF-kB SEAP reporter activity, fold change vs agonist alone; cytotoxicity flag (confluency mask): cytotoxic (confluency <70% of control); higher = enhanced NF-kB activity
# Procedure, shortened: as §1
# [4] = agonist: ODN 1826 (TLR9) 0.5 ug/mL
# [5] = agonist: Pam2CSK4 (TLR2/6) 0.1 ug/mL
# [6] = agonist: Pam3CSK4 (TLR2/1) 0.1 ug/mL
# [7] = library stock concentration (final ~1000-fold dilution): 10 mM, cytotoxicity flag (confluency mask): not cytotoxic, agonist: Imiquimod (TLR7) […]
# [8] = library stock concentration (final ~1000-fold dilution): 10 mM, cytotoxicity flag (confluency mask): not cytotoxic, agonist: MPLA (TLR4) […]
# [9] = library stock concentration (final ~1000-fold dilution): 10 mM, cytotoxicity flag (confluency mask): cytotoxic (confluency <70% of control), agonist: Imiquimod (TLR7) […]
# [10] = library stock concentration (final ~1000-fold dilution): 10 mM, cytotoxicity flag (confluency mask): cytotoxic (confluency <70% of control), agonist: MPLA (TLR4) […]
smiles,measurement,setting,value
CCc1ccc(NC(=O)Nc2c[nH]c3ccccc23)cc1 (library stock concentration (final ~1000-fold dilution): 1 mM),NF-kB SEAP reporter activity,RAW-Dual [1]; agonist: LPS (TLR4) 0.1 ug/mL,0.445
same,NF-kB SEAP reporter activity,RAW-Dual [1]; [4],0.702
same,NF-kB SEAP reporter activity,RAW-Dual [1]; [5],0.417
same,NF-kB SEAP reporter activity,RAW-Dual [1]; [6],0.365
CCc1ccc(NC(=O)Nc2c[nH]c3ccccc23)cc1,NF-kB SEAP reporter activity,"RAW-Dual [2]; library stock concentration (final ~1000-fold dilution): 1 mM, cytotoxicity flag (confluency mask): not cytotoxic, agonist: Imiquimod (TLR7) […]",0.782
same,NF-kB SEAP reporter activity,"RAW-Dual [2]; library stock concentration (final ~1000-fold dilution): 1 mM, cytotoxicity flag (confluency mask): not cytotoxic, agonist: MPLA (TLR4) […]",0.736
CN(C(=O)n1cnc(-c2ccc[n+]([O-])c2)c1)C1CCCCC1 (library stock concentration (final ~1000-fold dilution): 10 mM),NF-kB SEAP reporter activity,RAW-Dual [1]; agonist: LPS (TLR4) 0.1 ug/mL,1.04
same,NF-kB SEAP reporter activity,RAW-Dual [1]; [4],0.925
same,NF-kB SEAP reporter activity,RAW-Dual [1]; [5],0.966
same,NF-kB SEAP reporter activity,RAW-Dual [1]; [6],1.01
CN(C(=O)n1cnc(-c2ccc[n+]([O-])c2)c1)C1CCCCC1,NF-kB SEAP reporter activity,RAW-Dual [2]; [7],0.995
same,NF-kB SEAP reporter activity,RAW-Dual [2]; [8],1.03
CC(=O)Oc1cc2c(cc1Cl)C(c1ccccc1C(=O)O)c1cc(Cl)c(OC(C)=O)cc1O2,NF-kB SEAP reporter activity,RAW-Dual [2]; [7],1.04
same,NF-kB SEAP reporter activity,RAW-Dual [2]; [8],1.41
CC(=O)Oc1cc2c(cc1Cl)C(c1ccccc1C(=O)O)c1cc(Cl)c(OC(C)=O)cc1O2 (library stock concentration (final ~1000-fold dilution): 10 mM),NF-kB SEAP reporter activity,RAW-Dual [1]; agonist: LPS (TLR4) 0.1 ug/mL,1.48
same,NF-kB SEAP reporter activity,RAW-Dual [1]; [4],1.24
same,NF-kB SEAP reporter activity,RAW-Dual [1]; [5],1.12
same,NF-kB SEAP reporter activity,RAW-Dual [1]; [6],1.05
COc1cc(C2CC(c3ccccc3)=NN2C(N)=S)cc(OC)c1OC (configuration not stated) (library stock concentration (final ~1000-fold dilution): 10 mM),NF-kB SEAP reporter activity,RAW-Dual [1]; agonist: LPS (TLR4) 0.1 ug/mL,1.16
same,NF-kB SEAP reporter activity,RAW-Dual [1]; [4],1.25
same,NF-kB SEAP reporter activity,RAW-Dual [1]; [5],0.997
same,NF-kB SEAP reporter activity,RAW-Dual [1]; [6],1.13
COc1cc(C2CC(c3ccccc3)=NN2C(N)=S)cc(OC)c1OC (configuration not stated),NF-kB SEAP reporter activity,RAW-Dual [2]; [7],1.58
same,NF-kB SEAP reporter activity,RAW-Dual [2]; [8],1.29
CCOc1cc(N2CCC(O)CC2)ccc1Nc1ncc2c(n1)N(C)c1ccccc1C(=O)N2C,NF-kB SEAP reporter activity,RAW-Dual [2]; [7],1.23
same,NF-kB SEAP reporter activity,RAW-Dual [2]; [8],1.91
CCOc1cc(N2CCC(O)CC2)ccc1Nc1ncc2c(n1)N(C)c1ccccc1C(=O)N2C (library stock concentration (final ~1000-fold dilution): 10 mM),NF-kB SEAP reporter activity,RAW-Dual [1]; agonist: LPS (TLR4) 0.1 ug/mL,3.72
same,NF-kB SEAP reporter activity,RAW-Dual [1]; [4],1.57
same,NF-kB SEAP reporter activity,RAW-Dual [1]; [5],1
same,NF-kB SEAP reporter activity,RAW-Dual [1]; [6],1.48
COc1cc(N2CCN(C)CC2)ccc1Nc1ncc2c(n1)N(C)c1ccccc1C(=O)N2 (library stock concentration (final ~1000-fold dilution): 10 mM),NF-kB SEAP reporter activity,RAW-Dual [1]; agonist: LPS (TLR4) 0.1 ug/mL,0.966
same,NF-kB SEAP reporter activity,RAW-Dual [1]; [4],0.514
same,NF-kB SEAP reporter activity,RAW-Dual [1]; [5],1.08
same,NF-kB SEAP reporter activity,RAW-Dual [1]; [6],1.61
CCOc1cc(C(=O)N2CCC(N3CCN(C)CC3)CC2)ccc1Nc1ncc2c(n1)N(C1CCCC1)c1ccccc1C(=O)N2C (library stock concentration (final ~1000-fold dilution): 10 mM),NF-kB SEAP reporter activity,RAW-Dual [3]; agonist: LPS (TLR4) 0.1 ug/mL,5.49
same,NF-kB SEAP reporter activity,RAW-Dual [3]; [4],1.31
same,NF-kB SEAP reporter activity,RAW-Dual [3]; [5],1.36
same,NF-kB SEAP reporter activity,RAW-Dual [3]; [6],3.42
CCOc1cc(C(=O)N2CCC(N3CCN(C)CC3)CC2)ccc1Nc1ncc2c(n1)N(C1CCCC1)c1ccccc1C(=O)N2C,NF-kB SEAP reporter activity,RAW-Dual [2]; [9],1.44
same,NF-kB SEAP reporter activity,RAW-Dual [2]; [10],2.71
COc1cc(N2CCC(N)CC2)ccc1Nc1ncc(Cl)c(-c2c[nH]c3ccccc23)n1 (library stock concentration (final ~1000-fold dilution): 10 mM),NF-kB SEAP reporter activity,RAW-Dual [3]; agonist: LPS (TLR4) 0.1 ug/mL,0.166
same,NF-kB SEAP reporter activity,RAW-Dual [3]; [4],0.19
same,NF-kB SEAP reporter activity,RAW-Dual [3]; [5],0.0626
same,NF-kB SEAP reporter activity,RAW-Dual [3]; [6],0.118
O=C(c1ccc(C(=O)N2CCC(N3CCCC3)CC2)c(Nc2ccccc2)c1)N1CCC(N2CCCC2)CC1,NF-kB SEAP reporter activity,RAW-Dual [2]; [7],0.917
same,NF-kB SEAP reporter activity,RAW-Dual [2]; [8],1.12
O=C(c1ccc(C(=O)N2CCC(N3CCCC3)CC2)c(Nc2ccccc2)c1)N1CCC(N2CCCC2)CC1 (library stock concentration (final ~1000-fold dilution): 10 mM),NF-kB SEAP reporter activity,RAW-Dual [1]; agonist: LPS (TLR4) 0.1 ug/mL,0.933
same,NF-kB SEAP reporter activity,RAW-Dual [1]; [4],0.944
same,NF-kB SEAP reporter activity,RAW-Dual [1]; [5],1.04
same,NF-kB SEAP reporter activity,RAW-Dual [1]; [6],1.33
COc1cc(C(=O)N2CCC(N3CCN(C)CC3)CC2)ccc1Nc1ncc2c(n1)N(C)c1ccccc1C(=O)N2C (library stock concentration (final ~1000-fold dilution): 10 mM),NF-kB SEAP reporter activity,RAW-Dual [1]; agonist: LPS (TLR4) 0.1 ug/mL,3.59
same,NF-kB SEAP reporter activity,RAW-Dual [1]; [4],0.264
same,NF-kB SEAP reporter activity,RAW-Dual [1]; [5],1.02
same,NF-kB SEAP reporter activity,RAW-Dual [1]; [6],2.01
COc1cc(N2CCC(N)CC2)ccc1Nc1ncc(Cl)c(-c2c[nH]c3ccccc23)n1,NF-kB SEAP reporter activity,RAW-Dual [2]; [9],0.251
same,NF-kB SEAP reporter activity,RAW-Dual [2]; [10],0.226
COc1cc(C(=O)N2CCC(N3CCN(C)CC3)CC2)ccc1Nc1ncc2c(n1)N(C)c1ccccc1C(=O)N2C,NF-kB SEAP reporter activity,RAW-Dual [2]; [7],1.48
same,NF-kB SEAP reporter activity,RAW-Dual [2]; [8],2.66
O=C(c1ccc(Nc2nccc(-c3cc4ccccc4s3)n2)cc1)N1CCC(N2CCCC2)CC1 (library stock concentration (final ~1000-fold dilution): 10 mM),NF-kB SEAP reporter activity,RAW-Dual [3]; agonist: LPS (TLR4) 0.1 ug/mL,0.302 and 0.283
same,NF-kB SEAP reporter activity,RAW-Dual [3]; [4],0.179 and 0.19
same,NF-kB SEAP reporter activity,RAW-Dual [3]; [5],0.0736 and 0.0841
same,NF-kB SEAP reporter activity,RAW-Dual [3]; [6],0.128 and 0.186
COc1cc(N2CCN(C)CC2)ccc1Nc1ncc2c(n1)N(C)c1ccccc1C(=O)N2,NF-kB SEAP reporter activity,RAW-Dual [2]; [7],0.928
same,NF-kB SEAP reporter activity,RAW-Dual [2]; [8],1.03
CC1OC(=O)C(C)C1CC(O)C(C)(O)C1CCC2(O)C3=CC(=O)C4CC(O)C(O)CC4(C)C3CCC12C (configuration not stated),NF-kB SEAP reporter activity,RAW-Dual [2]; [7],1.02
same,NF-kB SEAP reporter activity,RAW-Dual [2]; [8],1.05
CC1OC(=O)C(C)C1CC(O)C(C)(O)C1CCC2(O)C3=CC(=O)C4CC(O)C(O)CC4(C)C3CCC12C (configuration not stated) (library stock concentration (final ~1000-fold dilution): 10 mM),NF-kB SEAP reporter activity,RAW-Dual [1]; agonist: LPS (TLR4) 0.1 ug/mL,1.18
same,NF-kB SEAP reporter activity,RAW-Dual [1]; [4],1.02
same,NF-kB SEAP reporter activity,RAW-Dual [1]; [5],1.16
same,NF-kB SEAP reporter activity,RAW-Dual [1]; [6],1.23
CCOc1cc(N)c([N+](=O)[O-])cc1C(=O)NC1CCN(CC2CC=CCC2)CC1.O=C(O)C(O)C(O)C(=O)O (configuration not stated),NF-kB SEAP reporter activity,RAW-Dual [2]; [7],1.28
same,NF-kB SEAP reporter activity,RAW-Dual [2]; [8],1.03
